# Mac1 fbg inh: inhibitors of CD11b/CD18 adhesion to fibrinogen, primary screen, K562 cells, luminescence | inhibition, % at 10 µM | Integrin beta-2 (Homo sapiens) + Integrin alpha-M (Homo sapiens), P05107+P11215 | 0.54% of 93,000 active | AID 1497, 2009 | ATPlite luminescence; Mn2+ added to activate the integrin;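 active means primary inhibition of 50% or more at 10 µM, then 40% or more on retest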
# Mac1 fbg enh: enhancers of CD11b/CD18 adhesion to fibrinogen, primary screen, K562 cells, luminescence; activation, % at 10 µM; Integrin beta-2 (Homo sapiens) + Integrin alpha-M (Homo sapiens), P05107+P11215; 0.07% of 93,000 active; ATPlite luminescence; AID 1499, 2009;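 active means 10 µM primary screen giving 50% or more activity, confirmed by 40% or more on retest at that dose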
# Cav3 T inh: Cav3.2 calcium influx blockers – cell-based, Fluo-4 calcium fluorescence, FDSS, MLSMR library, primary screen | Voltage-dependent T-type calcium channel subunit alpha-1H (Homo sapiens), O95180 | Cav3.2-expressing cells; stronger effect = lower value | B-score at 10 µM | 4% of 100,000 active | AID 449739, 2010;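 active means single-dose well whose peak fluorescence ratio is a statistical outlier from its plate by either plate-standardised score or position-corrected B-score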
# Ecoli WT expand: growth inhibitors of wild-type E. coli, primary screen, strain BW25113, expanded library, OD600; OD600 absorbance; growth inhibition, % at 100 µM; 0.15% of 98,000 active; AID 710, 2007;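 active means growth inhibition above about 50% at one test dose, limit read from the data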;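 further: growth measured after 20 h incubation at 37 °C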
# Numbers without * were called inactive; . = not tested or not shown. This excerpt belongs to a sample that is enriched for hits.
SMILES,Mac1 fbg inh,Mac1 fbg enh,Cav3 T inh,Ecoli WT expand
S=C(NNc1ccc2ccccc2c1)NC1CCCCC1,-0.8,3.8,.,.
CS(=O)(=O)N1CCC(C(=O)Nc2ccc3c(c2)OCCO3)CC1,-5.7,1.2,0.284,0.0
CC(C)CCNC(=O)C(c1ccco1)N(CC1CCCO1)C(=O)Cn1nnc2ccccc21 (centres undefined),.,.,0.402,-16.0
COc1cc(F)c(C(=O)NC(C)(C)CO)cc1OC,.,.,0.889,.
Cc1ccc(C)c(N(CC(=O)Nc2cc(Cl)ccc2Oc2ccccc2)S(C)(=O)=O)c1,.,.,.,-8.0
Cc1cc2cc3c(cc2nc1SCC(=O)OC(C)C)OCCO3,-0.6,-3.9,-0.649,-8.0
Cc1cccc(N2CCN(CC(=O)Nc3nccs3)CC2)c1C,4.0,-2.6,-6.3*,17.0
Cc1ccccc1OC(=O)C1C(c2ccccc2)C(C(=O)O)C1c1ccccc1 (centres undefined),3.9,-5.3,-0.967,-2.0
CCCCc1ccc(NS(=O)(=O)c2cccs2)cc1,5.0,-0.8,-5*,26.0
Cc1ccccc1NC(NC(=O)c1cccs1)C(Cl)(Cl)Cl (centres undefined),9.0,-3.0,-5.88*,-3.0
Oc1c(CN2CCCCC2)cc(Br)c2cccnc12,25.4,-1.9,-0.0898,100.0*
CCCOc1ccc(C(=O)NNC(=S)NC(=O)c2cc(-c3ccccc3)nc3ccccc23)cc1,.,.,-7.25*,-14.0
CCn1cc(C(=O)NCc2ccco2)c(=O)c2cc(S(=O)(=O)N3CCCCCC3)ccc21,17.9,0.1,-2.15,-6.0
Cc1cccc(OCC(=O)NC(=S)Nc2ccc(S(=O)(=O)NC3CCCCC3)cc2)c1,12.6,-0.2,-0.771,-15.0
CN1CCN(c2nc(-c3ccccc3)c3cc(Cl)ccc3n2)CC1,-9.9,1.1,0.164,11.0
c1ccc(C(c2nnnn2C2CCCC2)N2CCN(c3nc4ccccc4s3)CC2)cc1 (centres undefined),.,.,-8.16*,.
Cn1ncc(C#N)c1NC(=O)c1cc(-c2ccccc2Cl)on1,.,.,0.358,-9.0
COC(=O)C1=C(C(=O)OC)[C@@H]2N(C)c3ccccc3[C@@]23C[C@@H](CO)N(C(=O)C2CCC2)C3=N1,.,.,-0.73,.
Cc1nn(-c2ccccc2)c(Cl)c1C1C(C#N)=C(N)OC2=C1C(=O)CC(C)(C)C2 (centres undefined),15.2,2.2,-0.102,3.0
CCOc1ccccc1C(=O)NC(CO)C(=O)O (centres undefined),2.5,-4.3,1.43,-13.0
CCOC(=O)c1ccc(NC(=O)CC2C(=O)N(c3ccc(F)cc3)C(=O)N2CCC(C)C)cc1 (centres undefined),7.4,-3.5,-4.47*,-12.0
Cc1sc(NC(=O)c2ccc(OCC(C)C)cc2)c(C(N)=O)c1-c1ccc(Cl)cc1Cl,.,.,-0.175,-8.0
CC(C)[C@H](NS(=O)(=O)c1ccccc1)C(=O)OCn1nnc2ccccc2c1=O,-1.6,-2.7,-0.347,4.0
CC(C)OC(=O)NCCOC(=O)Nc1ccc(Cl)c(Cl)c1,.,.,-6.96*,.
CCOC(=O)C1=C(c2cccc(Oc3ccccc3)c2)NC(=S)NC1C (centres undefined),18.9,2.8,-8.27*,-13.0
SMILES,Mac1 fbg inh,Mac1 fbg enh,Cav3 T inh,Ecoli WT expand
Cc1noc(C)c1COc1ccc(C(=O)OCc2nnc(-c3ccc(Cl)cc3)o2)cc1,12.1,-3.1,-6.31*,-25.0
CN(CC(=O)OCC(=O)c1c(N)n(C)c(=O)n(C)c1=O)S(=O)(=O)c1ccc(Cl)cc1,-11.3,1.5,.,.
CC(C)(C)OC(=O)N[C@@H](CCCCNC(=O)OCc1ccccc1)c1nnc([C@H](CCCCNC(=O)OCc2ccccc2)NC(=O)OC(C)(C)C)o1,.,.,-2.82*,.
COc1ccc(S(=O)(=O)Nc2nc3ccccc3nc2NCc2ccc3c(c2)OCO3)cc1,11.7,0.3,.,.
CCC(=NC(C)c1ccccc1)c1c(O)n(C)c(=O)n(C)c1=O (centres undefined),70.6*,-5.3,-1.54,1.0
C=CCC(COCc1ccccc1)NS(=O)(=O)c1ccccc1Br (centres undefined),.,.,-2.17,.
Cc1cc(Cl)ccc1OCC(=O)N1CC(C)CC(C)C1 (centres undefined),2.0,6.5,-5.32*,10.0
COc1ccc(N2CCN(S(=O)(=O)c3ccc(C(=O)NCc4ccco4)cc3)CC2)cc1,.,.,-3.86*,-8.0
N=C1/C(=C/c2cccs2)C(=O)N=C2SN=C(SCc3ccccc3)N12,.,.,-7.74*,-22.0
Clc1ccc(CSc2ncccn2)cc1,2.9,-1.9,-1.38,12.0
COc1ccc(CCC(=O)Nc2cc(Cl)ccc2OC)cc1,-4.6,2.6,-1.25,3.0
COCCn1nnnc1C(C(C)C)N(Cc1ccccc1)Cc1cc2cc(OC)ccc2[nH]c1=O (centres undefined),6.8,3.2,-3.97*,-2.0
CCOC(=O)C(Cc1ccccc1)C(=O)Nc1cccc2ccccc12 (centres undefined),12.0,3.5,.,.
CCc1cc(-c2n[nH]c(=S)n2-c2ccccc2C)cs1,6.4,-4.1,.,7.0
CCN(CC)C(=O)N1CCc2ccccc2C1CN1C(=O)c2ccccc2C1=O (centres undefined),.,.,-4.19*,.
COc1ccc(-c2nnc(SCC(=O)N3c4ccccc4Sc4ccccc43)o2)cc1,.,.,-5.58*,.
CC(=O)Oc1ccc2ccccc2c1C(NC(=O)Cc1ccccc1)c1ccc(Cl)cc1 (centres undefined),0.8,-2.5,-9.8*,-9.0
CCCOC(=O)C1C2C=CC(C3CC23)C1C(=O)OCC(=O)c1ccccc1 (centres undefined),-9.2,4.2,-5.46*,-8.0
CC1(c2ccccc2)CC2CC(c3ccccc3)N1O2 (centres undefined),-6.3,0.2,-0.39,9.0
CCCc1cc(C(=O)NNC(=S)NCc2ccccc2)cs1,10.8,-1.5,-7.29*,1.0
O=C(c1nn(Cc2ccccc2)c(=O)c2ccccc12)N1CCc2ccccc2C1,-2.0,0.8,-4.05*,-5.0
CC1=CC(=O)c2c(O)ccc(O)c2C1=O,.,.,-5.47*,.
CCOc1nc(SCCOc2ccc(C)cc2)nc(N(C)C)n1,.,.,-6.45*,-7.0
CN1C(=O)C(CC(=O)Nc2ccc(F)cc2)N(CCCc2ccccc2)C1=S (centres undefined),10.5,-0.3,-5.18*,9.0
COC(C[C@@H](O)C[C@H](O)COCc1ccccc1)OC,.,.,0.477,.
SMILES,Mac1 fbg inh,Mac1 fbg enh,Cav3 T inh,Ecoli WT expand
CC(Sc1nnc2c(n1)C1(C)CCC2C1(C)C)C(=O)Nc1ccccc1 (centres undefined),.,.,0.507,-11.0
COc1ccccc1C(=O)Nc1ccc(S(=O)(=O)N2CCc3ccccc32)cc1,-32.4,18.3,-1.41,-5.0
Cc1ccc(C)c(N2CCN(C(=O)CC3Sc4ccccc4NC3=O)CC2)c1 (centres undefined),.,.,-6.88*,-11.0
Cc1cccc(OCc2nc(C#N)c(N3CC(C)CC(C)C3)o2)c1 (centres undefined),21.5,-0.8,-7.34*,-5.0
Cc1ccc(C2Oc3ccccc3C3=C2C(c2cccs2)n2ncnc2N3)cc1 (centres undefined),-19.6,-2.5,-4.61*,-7.0
COCCn1c(C)cc(C2=NNC(=Nc3ccc(Cl)cc3Cl)SC2)c1C,13.8,82.3*,-1.45,0.0
Cc1cccc2cc(CN(Cc3ccco3)C(=O)Nc3cccc(C#N)c3)c(Cl)nc12,.,.,-4.53*,-9.0

# High-throughput results (PubChem)
